# Compounds without any hit were thinned out: in the full panel of roughly 79,000, 15% have a hit. A number with no mark means an inactive call. Active and inactive are the calls of the source. Rule as the data show it: active = growth inhibition above about 70%; inactive = the rest.
# Tests used:
# [1] = NCI Yeast Anticancer Drug Screen. Data for the rad52 strain (AID 147);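 also: 0% = growth of vehicle-treated control cultures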; conditions: S. cerevisiae rad52 mutant growth inhibition, hits give high values
# Method in brief: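 Vehicle-treated cultures served as the reference for growth inhibition of compound-exposed yeast bearing a DNA repair mutation.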
# [2] = NCI Yeast Anticancer Drug Screen. Data for the wt1 strain (AID 149);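 also: 0% = growth of vehicle-treated wt1 cultures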; conditions: S. cerevisiae wt1 strain (SPY 50644) growth inhibition, hits give high values
# Method in brief: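 Each compound is tested on wt1 yeast and the loss of growth versus vehicle gives the inhibition value.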
# [3] = NCI Yeast Anticancer Drug Screen. Data for the rad50EPP+ strain (AID 151);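 also: 0% = growth of vehicle-treated control cultures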; conditions: S. cerevisiae rad50 mutant strain, hits give high values
# Method in brief: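 In this screen, rad50EPP+ yeast were exposed to compounds. Growth inhibition was scored against vehicle-treated controls.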
# [4] = NCI Yeast Anticancer Drug Screen. Data for the mgt1 strain (AID 153); conditions: S. cerevisiae mgt1 mutant growth inhibition, hits give high values
# Method in brief: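 mgt1 strain exposed; growth vs vehicle control recorded as inhibition.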
# [5] = NCI Yeast Anticancer Drug Screen. Data for the rad50 strain (AID 155);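 also: 0% = growth of vehicle-only cultures of the same strain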; conditions: S. cerevisiae rad50 strain growth inhibition, hits give high values
# Method in brief: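 Vehicle-treated cultures provide the reference for the growth inhibition reported for compound-exposed, repair-deficient yeast.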
# [6] = NCI Yeast Anticancer Drug Screen. Data for the mec2-1 strain (AID 157); conditions: S. cerevisiae mec2-1 strain, hits give high values
# Method in brief: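 Vehicle-treated cultures served as reference for growth inhibition of compound-exposed mec2-1 yeast.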
# [7] = NCI Yeast Anticancer Drug Screen. Data for the rad14 strain (AID 159);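 also: 0% = growth of vehicle-treated control cultures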; conditions: S. cerevisiae rad14 strain growth inhibition, hits give high values
# Method in brief: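 Inhibition of growth is reported for a repair-deficient yeast mutant following compound treatment, calculated relative to cultures that received vehicle.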
# [8] = NCI Yeast Anticancer Drug Screen. Data for the sgs1 mgt1 strain (AID 161);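 also: 0% = growth of cultures given vehicle only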; conditions: S. cerevisiae sgs1 mgt1 strain, hits give high values
# Method in brief: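 Mutant yeast exposed to compound; growth scored against vehicle-only wells.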
# [9] = NCI Yeast Anticancer Drug Screen. Data for the CLN2oe strain (AID 163);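 also: 0% = growth of vehicle-only control cultures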; conditions: S. cerevisiae CLN2oe strain, hits give high values
# Method in brief: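 Inhibition relative to vehicle-treated yeast is reported. Cells: strain with genetic alteration in cell-cycle control, grown with compound.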
# [10] = NCI Yeast Anticancer Drug Screen. Data for the cln2 rad14 strain (AID 165);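 also: 0% = growth equal to vehicle treated cultures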; conditions: S. cerevisiae cln2 rad14 strain, hits give high values
# Method in brief: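 Each compound was tested on cln2 rad14 yeast. Inhibition of growth was calculated against vehicle-exposed controls.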
# [11] = NCI Yeast Anticancer Drug Screen. Data for the bub3 strain (AID 167); conditions: S. cerevisiae bub3 mutant strain, hits give high values
# Method in brief: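 Mutant yeast screening strain plus compound; vehicle-treated cultures serve as the 0% inhibition reference.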
# [12] = NCI Yeast Anticancer Drug Screen. Data for the wt2 strain (AID 169); conditions: S. cerevisiae wt2 strain growth inhibition, hits give high values
# Method in brief: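 Inhibition of yeast growth was determined after compound treatment, normalised to controls receiving only vehicle.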
# [13] = NCI Yeast Anticancer Drug Screen. Data for the mlh1 strain (AID 171);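 also: 0% = growth of vehicle-treated control cultures of the same strain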; conditions: S. cerevisiae mlh1 strain growth inhibition, hits give high values
# Method in brief: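 Vehicle-normalised growth inhibition of a repair- or checkpoint-altered yeast strain following compound treatment.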
# [14] = NCI Yeast Anticancer Drug Screen. Data for the mlh1 rad18 strain (AID 175); conditions: S. cerevisiae mlh1 rad18 strain growth inhibition, hits give high values
# Method in brief: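 Vehicle-treated cultures served as the reference for growth inhibition in a yeast strain carrying DNA damage repair alterations exposed to each compound.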
# [15] = NCI Yeast Anticancer Drug Screen. Data for the rad18 strain (AID 177); conditions: S. cerevisiae rad18 mutant growth inhibition, hits give high values
# Method in brief: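 Test articles were incubated with altered yeast defective in DNA damage repair. Results are given as inhibition of growth versus vehicle.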
# [16] = at 5.0 µM (retest, dose inferred, filed as 0.5)
# [17] = at 50.0 µM (retest, dose inferred, filed as 5.0)
smiles,measurement,setting,value
CC(=O)OCC(=O)C1(O)CCC2C3CCC4CCCCC4(C)C3CCC21C (stereo not drawn),growth inhibition,[1]; at 1.2 µM,-52%
same,growth inhibition,[1]; at 3.7 µM,-27%
same,growth inhibition,[1]; at 11.0 µM,21%
same,growth inhibition,[1]; at 33.0 µM,55%
same,growth inhibition,[1]; at 100.0 µM,83% (active)
same,growth inhibition,[2]; at 1.2 µM,-20%
same,growth inhibition,[2]; at 3.7 µM,-14%
same,growth inhibition,[2]; at 11.0 µM,7%
same,growth inhibition,[2]; at 33.0 µM,50%
same,growth inhibition,[2]; at 100.0 µM,77% (active)
same,growth inhibition,[3]; at 1.2 µM,-9%
same,growth inhibition,[3]; at 3.7 µM,-16%
same,growth inhibition,[3]; at 11.0 µM,-40%
same,growth inhibition,[3]; at 33.0 µM,-22%
same,growth inhibition,[3]; at 100.0 µM,-25%
same,growth inhibition,[4]; at 1.2 µM,3%
same,growth inhibition,[4]; at 3.7 µM,3%
same,growth inhibition,[4]; at 11.0 µM,34%
same,growth inhibition,[4]; at 33.0 µM,57%
same,growth inhibition,[4]; at 100.0 µM,88% (active)
same,growth inhibition,[5]; at 1.2 µM,13%
same,growth inhibition,[5]; at 3.7 µM,-25%
same,growth inhibition,[5]; [16],59%
same,growth inhibition,[5]; at 11.0 µM,13%
same,growth inhibition,[5]; at 33.0 µM,53%
same,growth inhibition,[5]; [17],78% (active)
same,growth inhibition,[5]; at 50.0 µM,83.2% (active)
same,growth inhibition,[5]; at 100.0 µM,87% (active)
same,growth inhibition,[6]; at 1.2 µM,-3%
same,growth inhibition,[6]; at 3.7 µM,-10%
same,growth inhibition,[6]; [16],64%
same,growth inhibition,[6]; at 11.0 µM,14%
same,growth inhibition,[6]; at 33.0 µM,41%
same,growth inhibition,[6]; [17],84% (active)
same,growth inhibition,[6]; at 50.0 µM,61.5%
same,growth inhibition,[6]; at 100.0 µM,81% (active)
same,growth inhibition,[7]; at 1.2 µM,-31%
same,growth inhibition,[7]; at 3.7 µM,-17%
same,growth inhibition,[7]; at 11.0 µM,8%
same,growth inhibition,[7]; at 33.0 µM,60%
same,growth inhibition,[7]; at 100.0 µM,86% (active)
same,growth inhibition,[8]; [16],-11%
same,growth inhibition,[8]; [17],60%
same,growth inhibition,[8]; at 50.0 µM,70.5% (active)
same,growth inhibition,[9]; at 1.2 µM,10%
same,growth inhibition,[9]; at 3.7 µM,23%
same,growth inhibition,[9]; at 11.0 µM,34%
same,growth inhibition,[9]; at 33.0 µM,60%
same,growth inhibition,[9]; at 100.0 µM,82% (active)
same,growth inhibition,[10]; [16],35%
same,growth inhibition,[10]; [17],75% (active)
same,growth inhibition,[10]; at 50.0 µM,76% (active)
same,growth inhibition,[11]; at 1.2 µM,-24%
same,growth inhibition,[11]; at 3.7 µM,-13%
same,growth inhibition,[11]; [16],56%
same,growth inhibition,[11]; at 11.0 µM,26%
same,growth inhibition,[11]; at 33.0 µM,46%
same,growth inhibition,[11]; [17],74% (active)
same,growth inhibition,[11]; at 50.0 µM,76% (active)
same,growth inhibition,[11]; at 100.0 µM,82% (active)
same,growth inhibition,[12]; at 1.2 µM,-50%
same,growth inhibition,[12]; at 3.7 µM,-54%
same,growth inhibition,[12]; at 11.0 µM,-17%
same,growth inhibition,[12]; at 33.0 µM,27%
same,growth inhibition,[12]; at 100.0 µM,74% (active)
same,growth inhibition,[13]; at 1.2 µM,-2%
same,growth inhibition,[13]; at 3.7 µM,-8%
same,growth inhibition,[13]; at 11.0 µM,7%
same,growth inhibition,[13]; at 33.0 µM,37%
same,growth inhibition,[13]; at 100.0 µM,79% (active)
same,growth inhibition,[14]; [16],47%
same,growth inhibition,[14]; [17],80% (active)
same,growth inhibition,[14]; at 50.0 µM,70.8% (active)
same,growth inhibition,[15]; at 1.2 µM,10%
same,growth inhibition,[15]; at 3.7 µM,24%
same,growth inhibition,[15]; at 11.0 µM,32%
same,growth inhibition,[15]; at 33.0 µM,67%
same,growth inhibition,[15]; at 100.0 µM,92% (active)

# Reference: PubChem BioAssay (NCI)
